The full list was thinned out, with hits kept by preference.
DUX4 txn inh – DUX4-mediated transcription inhibition; 293T-iDUX4 ZSCAN4-Gaussia luciferase reporter, 24 h; hits give low values; activity change, negative = inhibition, % (no concentration beside the values); 37,000 tested, 0.8% active;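 active = mean inhibition of at least 10% in the main channel, exceeding the control channel by a set limit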;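 note: 0% = median of neutral control wells and -100% = median of positive control wells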
Starred values were filed as active, the others as inactive; ! = not active in a repeat.

SMILES	DUX4 txn inh
CCCNC(=O)N1[C@@H]2CN(C(=O)C3CCOCC3)c3ccccc3[C@@H]2[C@@H]1CO	0.8
C[C@@H](NC(=O)C[C@@H]1C[C@@H]2c3cc(NC(=O)C4CCOCC4)ccc3O[C@@H]2[C@H](CO)O1)c1ccccc1	4.2
CO[C@@H]1CN(C)C(=O)c2ccc(NC(=O)C3CCC3)cc2OC[C@H](C)N(Cc2ccncc2)C[C@@H]1C	3.0
CCC(=O)N1[C@@H](CO)[C@@H](c2ccccc2)[C@@H]1CN(CC)C(=O)NC1CCCC1	-1.6
N#Cc1ccc(-c2ccc([C@H]3[C@H]4CN(C(=O)Nc5ccc(F)cc5)CCCCN4[C@H]3CO)cc2)cc1	38.9
N#C[C@@H]1[C@H](c2ccc(C3=CCCCC3)cc2)[C@H](CO)N1C(=O)c1ccccn1	-1.6
Cc1ccccc1-c1ccc([C@H]2[C@H](CO)N3CCCCN(S(=O)(=O)c4ccc(F)cc4)C[C@@H]23)cc1	-56.1*
O=C(c1cnccn1)N1C[C@@H]2N[C@H](C1)C2c1ccc(/C=C/c2ccccc2)cc1 (stereo not given in full)	-5.4
COCCNC(=O)C[C@@H]1C[C@H]2c3cc(NC(=O)Nc4ccccc4F)ccc3O[C@H]2[C@H](CO)O1	-5.6
COc1ccc(CN2CC3(C2)CN(C(=O)Nc2ccc(F)cc2)[C@@H](CO)c2[nH]c4cc(OC)ccc4c23)cc1	-39.3*
N#Cc1ccc(-c2ccc([C@@H]3[C@@H]4CN(Cc5cocn5)C[C@H]3N4)cc2)cc1	-75.0*
Cc1ccccc1-c1ccc([C@@H]2[C@@H](CO)N3CCCCN(S(=O)(=O)c4ccc(F)cc4)C[C@H]23)cc1	-39.6*
COc1ccc2c3c([nH]c2c1)[C@H](CO)N(Cc1ccncc1)CC31CN(S(C)(=O)=O)C1	8.7
C[C@@H]1CN([C@@H](C)CO)C(=O)c2c(c3ccccc3n2C)-c2ccccc2CO[C@@H]1CN(C)S(=O)(=O)c1ccc(C#N)cc1	3.2
COc1ccc(S(=O)(=O)N2[C@@H]3CNC[C@H]2C3c2ccc(-c3cccc(OC)c3)cc2)cc1 (stereo not given in full)	10.5
CN(C)C(=O)c1ccc(-c2ccc([C@@H]3[C@@H](CO)N4CCCCN(CCC(F)(F)F)C[C@H]34)cc2)cc1	7.0
COCC(=O)N1CCC2(CC1)CN(Cc1cccc(Cl)c1)[C@H](CO)c1[nH]c3cc(OC)ccc3c12	1.7
CC(C)C#Cc1ccc([C@H]2[C@@H](CO)N3CCCCN(C(=O)c4ccc(F)cc4)C[C@H]23)cc1	-40.1*
CCS(=O)(=O)N1CC2(C1)[C@@H](c1ccccc1)[C@@H](CO)N2C(=O)C1CC1	6.4
COc1cccc(S(=O)(=O)Nc2ccc3c(c2)C(=O)N(C)C[C@H](OC)[C@@H](C)CN(Cc2ccccc2F)[C@H](C)CO3)c1	-3.7
COc1ccc2c3c([nH]c2c1)[C@@H](CO)N(C(=O)c1ccccn1)CC31CCN(C(=O)C2CC2)CC1	-1.2
O=C(C[C@H]1C[C@H]2c3cc(NC(=O)Cc4ccncc4)ccc3O[C@H]2[C@@H](CO)O1)NCc1ccccn1	0.7
COC(=O)C[C@H]1C[C@H]2c3cc(NS(C)(=O)=O)ccc3O[C@H]2[C@H](CO)O1	1.8
CN1c2ccc(-c3cccc(F)c3)cc2[C@@H]2[C@@H](CCN2C(=O)C2CCC2)[C@H]1CO	-35.4*
O=C(c1cccc(F)c1)N1CCCCN2[C@H](CO)[C@H](c3ccc(-c4ccccc4)cc3)[C@H]2C1	2.5
SMILES	DUX4 txn inh
O=C1N[C@@H](Cc2ccccc2)COCc2cn(nn2)CC[C@@H]1Cc1cccc(Cl)c1	2.6
Cc1cccc(-c2ccc([C@H]3[C@@H](CO)N4CCCCN(S(=O)(=O)c5ccccc5F)C[C@@H]34)cc2)c1	-3.1
CCCNC(=O)N1[C@H](CO)[C@H](c2ccccc2)C12CN(C(=O)c1cccnc1)C2	1.6
COc1ccc(C#Cc2ccc([C@@H]3[C@@H](CO)N4CCCCN(Cc5ccncc5)C[C@@H]34)cc2)cc1	-45.3*
O=C(CN1CCOCC1)N1CC[C@H]2[C@H](CO)Nc3ccc(-c4ccccc4)cc3[C@H]21	24.0
O=C(C[C@@H]1C[C@H]2c3cc(NC(=O)Nc4ccccc4F)ccc3O[C@H]2[C@H](CO)O1)NCc1cc(F)ccc1F	-52.4*
C/C=C/c1ccc([C@@H]2[C@H](CO)N(C(=O)CN(C)C)C23CN(C(=O)C2CCC2)C3)cc1	1.6
CCCN1[C@@H]2c3ccc(-c4cccnc4)c(=O)n3C[C@@H]2[C@@H](CO)[C@@H]1C(=O)OC	6.3
CN1CCN(C(=O)C[C@@H]2CC[C@@H]3[C@H](COC[C@@H](O)CN3CC3CCOCC3)O2)CC1	3.8
O=C(c1cccnc1)N1CC2(C1)[C@@H](c1ccccc1)[C@H](CO)N2C(=O)c1cccnc1	14.5
C[C@H](CO)N1C[C@H](C)[C@@H](CN(C)C(=O)c2cc(Cl)cc(Cl)c2)OCc2ccccc2-c2c(n(C)c3ccccc23)C1=O	13.3
O=S(=O)(c1ccccc1F)N1C[C@@H]2N[C@H](C1)C2c1ccc(-c2cncnc2)cc1 (stereo not given in full)	-14.3*
COC(=O)C[C@@H]1CC[C@H]2[C@H](COc3ccc(NC(=O)C4CCOCC4)cc3C(=O)N2C)O1	0.5
O=S(=O)(c1ccc(F)cc1)N1CCCCN2[C@@H](CO)[C@@H](c3ccc(C4=CCCCC4)cc3)[C@@H]2C1	-4.4
COCCNC(=O)C[C@H]1C[C@H]2c3cc(NC(=O)Nc4ccccc4F)ccc3O[C@H]2[C@H](CO)O1	-3.1
C[C@@H]1CN([C@H](C)CO)C(=O)c2c(c3ccccc3n2C)-c2ccccc2CO[C@H]1CN(C)Cc1cccc(O)c1	4.3
COc1ccc(NC(=O)N2CCCCN3[C@H](C2)[C@H](c2ccc(C#CCC(C)C)cc2)[C@@H]3CO)cc1	15.3
C(=C\c1ccc(C2[C@@H]3CN(Cc4ccc5c(c4)OCO5)C[C@H]2N3)cc1)/c1ccccc1 (stereo not given in full)	-40.8*!
COc1ccccc1CN1[C@@H](CO)[C@H](c2ccccc2)C12CN(C(C)=O)C2	-5.5
C[C@@H]1CN([C@@H](C)CO)C(=O)c2c(c3ccccc3n2C)-c2ccccc2CO[C@@H]1CN(C)Cc1ccc(C(F)(F)F)cc1	-27.1*
CNC[C@H]1OCCCC[C@H](C)Oc2ccc(NS(=O)(=O)c3cccs3)cc2C(=O)N([C@H](C)CO)C[C@@H]1C	2.2
COc1ccccc1CN1[C@@H](CO)[C@@H](c2ccccc2)C12CN(C(C)=O)C2	3.4
OC[C@@H]1[C@@H](c2ccc(C#CC3(O)CCCC3)cc2)[C@H]2CN(Cc3ccncc3)CCCCN12	12.8
COc1ccc2c3c(n(C)c2c1)[C@@H](CO)N(Cc1cccnc1)CC31CCN(Cc2cccnc2)CC1	6.8
O=C(C[C@@H]1CC[C@@H]2[C@H](COC[C@H](O)CN2Cc2nccs2)O1)NCc1ccccc1F	1.2
CCN1[C@@H]2c3ccc(-c4ccc(F)cc4)c(=O)n3C[C@@H]2[C@@H](CO)[C@@H]1C(=O)OC	-0.7
